# According to PubChem BioAssay (NCATS):
# Values joined by “and” are separate entries in the source; they are usually repeats but may differ in a detail not shown here. Equal entries are not always repeated. Unmarked numbers belong to inactive results. Inconclusive results are not listed. Active and inactive are the calls of the source. Unless noted, calls come from the whole dose curve; as a rule, active = well fitted curve in the direction sought with a large enough effect; inconclusive = small, poorly fitted or top-dose-only effect, or another doubt; inactive = no such curve, though single readings can be large; an effect the other way counts as inactive or inconclusive.
# Tests used:
# [1] = qHTS assay for small molecule activators of the nuclear factor-kappa B (NF-kB) signaling pathway (AID 651749; active = well fitted activation curve with a large enough effect in the signal ratio; the % refers to the signal ratio; note: % of control where 0% means no effect); details: NF-kB-bla ME-180 cells, beta-lactamase FRET ratio, 16 h; active compounds read high
# Method in brief: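 ME-180 cells stably carrying a beta-lactamase reporter under an NF-kB response element were exposed to compound or DMSO vehicle for 16 hr at 37C, 5% CO2. Pathway activation was read by FRET, since reporter expression disrupts FRET.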
# [2] = molecular target: Peroxisome proliferator-activated receptor alpha (Homo sapiens) (UniProt Q07869); assay: qHTS assay for small molecule agonists of the peroxisome proliferator-activated receptor alpha (PPARalpha) signaling pathway (AID 651778); details: PathHunter PPARalpha complementation, chemiluminescence, 6 h; active compounds read high; note: % of control where 0% means no effect
# Method in brief: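 Cells plated at 2,000/well and held overnight at 37 C, 5% CO2, then compound added by pin tool for 6 hr; after PathHunter detection reagent and 60 min at room temperature, chemiluminescence from enzyme complementation was read.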
# [3] = qHTS assay for small molecule disruptors of the mitochondrial membrane potential - 1 hr assay (AID 651754; calls by dose curve; note: nearly all actives have a fitted effect of over 35% in size; note: potency is the fitted concentration of half-maximal effect); details: series mostly up to 92.2 µM
# Description: National Center for Advancing Translational Sciences [NCATS]
# NIH Chemical Genomics Center [NCGC]
# National Institutes of Environmental Health Sciences [NIEHS]
# National Toxicology Program [NTP]
# Mitochondrial membrane potential (MMP), one of the parameters for mitochondrial function, is generated by mitochondrial electron transport chain that creates an electrochemical gradient by a series of redox reactions. This gradient drives the synthesis of ATP, a crucial molecule for various cellular processes. Measuring MMP in living cells is commonly used to assess the effect of chemicals on mitochondrial function. […] The dye accumulates in the mitochondria of healthy cells as aggregates, with red fluorescence. The mitochondrial potential collapses and the dye can no longer accumulate in the mitochondria and remains in the cytoplasm in monomers, with green fluorescence.
# 2,000 HepG2 cells in 5 uL/well were dispensed into black, clear-bottom 1536-well plates using a Multidrop Combi (Thermo Scientific) dispenser. The assay plates were incubated overnight at 37C to allow cells to attach to the wells, followed by the transfer of 23 nL compound or DMSO vehicle by a pin tool (Kalypsys). The plates were incubated for 1 hr at 37C and 5% CO2, followed by the addition of 5 uL of 2X Mito-MPS dye (BD Biosciences) into each well using Flying Reagent Dispenser (Aurora Discovery) and then following 30 min incubation at 37C. Fluorescence intensity (490nm excitation and 535nm emission for monomers; and 540nm excitation and 590nm emissions for aggregates) was measured using an Envision plate reader.
# [4] = molecular target: Tumor necrosis factor (Homo sapiens) (UniProt P01375); assay: qHTS assay to identify small molecules that stimulate Tumor Necrosis Factor-alpha (TNF-alpha) secretion (AID 651757; active = well fitted curve in the direction sought with a large enough effect in the signal ratio; the % refers to the signal ratio; note: 0% is about no effect); details: Human cells, HTRF 665/615 ratio; series mostly up to 92.2 µM
# Method in brief: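 THP-1 cells were exposed to compounds for 17 hrs at 37 C, after which secreted TNF-alpha was measured by homogeneous HTRF (TR-FRET) using cryptate- and XL665-labeled anti-TNF-alpha antibodies, read after 3 hr at room temperature.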
# [5] = molecular target: Nuclear receptor ROR-gamma (Homo sapiens) (UniProt P51449); assay: qHTS assay for small molecule antagonists of the retinoid-related orphan receptor gamma (ROR-gamma) signaling pathway (AID 651802); details: ROR-gamma antagonist cell reporter assay; series mostly up to 92.2 µM; note: nearly all actives have a fitted effect of over 60% in size; note: potency is the fitted concentration of half-maximal effect
# Method in brief: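 CHO cells carrying TET-inducible ROR-gamma and an ROR response element–luciferase reporter were exposed to compound, then induced with doxycycline. After 16hr at 37C, luminescence was read; lower signal indicates antagonism.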
# [6] = qHTS assay for small molecule disruptors of the mitochondrial membrane potential - 5 hr assay (AID 651755; calls by dose curve; note: potency is the fitted concentration of half-maximal effect; nearly all actives have a fitted effect of over 40% in size); details: JC-1-type ratio dye; series mostly up to 92.2 µM
# Method in brief: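 HepG2 cells, attached overnight at 37C, were exposed to compound or DMSO for 5 hr at 37C, 5% CO2. Mito-MPS dye was then added for 30 min, and fluorescence read at 490/535 nm (monomers) and 540/590 nm (aggregates).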
# Sequence of Nuclear receptor ROR-gamma (Homo sapiens) (P51449 whole entry, looked up): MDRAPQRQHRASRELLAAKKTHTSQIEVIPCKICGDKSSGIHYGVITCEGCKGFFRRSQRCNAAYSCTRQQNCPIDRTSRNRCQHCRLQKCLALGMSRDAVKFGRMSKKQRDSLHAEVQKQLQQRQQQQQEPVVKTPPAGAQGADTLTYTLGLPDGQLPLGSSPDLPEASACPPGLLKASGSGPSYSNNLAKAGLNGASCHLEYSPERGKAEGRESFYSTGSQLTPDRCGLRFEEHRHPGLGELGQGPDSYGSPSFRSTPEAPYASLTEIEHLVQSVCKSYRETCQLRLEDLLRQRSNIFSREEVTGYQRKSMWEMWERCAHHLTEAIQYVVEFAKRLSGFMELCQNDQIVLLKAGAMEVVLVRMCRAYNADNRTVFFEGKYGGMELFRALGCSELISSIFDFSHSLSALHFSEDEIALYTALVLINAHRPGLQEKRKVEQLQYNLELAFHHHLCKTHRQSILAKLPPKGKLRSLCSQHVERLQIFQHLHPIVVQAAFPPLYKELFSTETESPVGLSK
# Sequence of Tumor necrosis factor (Homo sapiens) (P01375 whole entry, looked up): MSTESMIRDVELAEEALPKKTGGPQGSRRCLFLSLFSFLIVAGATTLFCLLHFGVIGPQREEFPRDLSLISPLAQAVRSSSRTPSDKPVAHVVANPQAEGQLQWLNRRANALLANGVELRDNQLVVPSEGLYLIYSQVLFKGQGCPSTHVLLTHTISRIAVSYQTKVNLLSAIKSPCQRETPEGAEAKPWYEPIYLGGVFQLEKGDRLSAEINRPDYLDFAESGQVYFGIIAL
# Sequence of Peroxisome proliferator-activated receptor alpha (Homo sapiens) (Q07869 whole entry, looked up): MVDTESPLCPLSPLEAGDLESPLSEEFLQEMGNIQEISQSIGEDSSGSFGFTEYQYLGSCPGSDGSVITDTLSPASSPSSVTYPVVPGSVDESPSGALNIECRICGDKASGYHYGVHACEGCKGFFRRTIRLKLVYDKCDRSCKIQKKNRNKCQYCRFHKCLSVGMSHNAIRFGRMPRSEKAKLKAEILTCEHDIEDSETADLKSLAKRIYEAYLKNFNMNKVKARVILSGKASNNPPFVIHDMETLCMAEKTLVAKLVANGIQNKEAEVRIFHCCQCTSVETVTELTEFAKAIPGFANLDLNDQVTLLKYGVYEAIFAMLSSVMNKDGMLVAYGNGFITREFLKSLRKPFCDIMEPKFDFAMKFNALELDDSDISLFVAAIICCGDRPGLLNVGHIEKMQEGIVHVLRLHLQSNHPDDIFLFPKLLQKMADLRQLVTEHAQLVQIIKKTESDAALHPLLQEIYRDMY
structure (smiles),measurement,setting,value
CCCCCCCCCCCCCC(=O)OC(C)C,activation,[1],0.876%
same,max response,[2],-1.44%
CCCCCCCCCCCCCCCCO,activation,[1],-1.7%
same,max response,[2],0.0651%
NCCNc1cccc2ccccc12,activation,[1],-0.261% and 2.79%
same,Potency,[3],inactive
same,max response,[2],-2.74% and -3.34%
CCOc1ccc(NC(C)=O)cc1,outcome,[4],inactive
same,max response,[2],-5.21% and -4.18%
same,Potency,[5],inactive
CN(C)C(=O)Nc1ccc(Cl)c(Cl)c1,max response,[2],0.591%
CCCCCCCC/C=C\CCCCCCCCN,max response,[2],0.202%
COc1ccc(C(Cl)=C(c2ccc(OC)cc2)c2ccc(OC)cc2)cc1,activation,[1],3.39%
same,Potency,[3],15 µM (active)
same,Potency,[6],18.8 µM (active)
same,outcome,[4],inactive
same,max response,[2],-4.66%
same,Potency,[5],18.8 µM (active)
CC1(C)OC[C@@H]2O[C@@]3(C(=O)O)OC(C)(C)O[C@H]3[C@@H]2O1,activation,[1],0.144%
same,max response,[2],-1.9%
COc1ccc(C(=O)c2ccccc2)c(O)c1,activation,[1],0.344% and -5.21%
same,outcome,[4],inactive
same,max response,[2],1.86% and -0.894%
same,Potency,[5],inactive
CCCN(CCC)S(=O)(=O)c1ccc(C(=O)O)cc1,activation,[1],0.183% and -3.09%
same,outcome,[4],inactive
same,max response,[2],-6.45% and -0.148%
same,Potency,[5],inactive
O=C(O)c1ccc(S(=O)(=O)N(Cl)Cl)cc1,activation,[1],-0.114%
same,max response,[2],7.46%
same,Potency,[5],inactive
